# High-throughput results (PubChem)
# Most compounds without a hit are left out; they make up all but 11% or so of the library.
# USP17 inh – inhibitors of human USP17 deubiquitinase; Ubiquitin carboxyl-terminal hydrolase 17-like protein 5 (Homo sapiens), A8MUK1; purified USP17, Ub-rhodamine cleavage fluorescence, 3 h; inhibition, % at 50 µM; hit rate 6.5% among 47,000; AID 1645855, 2021
# USP30 inh – inhibitors of human USP30 deubiquitinase; hit rate 5.3% among 47,000; Ubiquitin carboxyl-terminal hydrolase 30 (Homo sapiens), Q70CQ3; inhibition, % at 25 µM; AID 1645860, 2021; purified USP30, Ub-rhodamine cleavage fluorescence
# Target sequence (Q70CQ3 whole entry, looked up): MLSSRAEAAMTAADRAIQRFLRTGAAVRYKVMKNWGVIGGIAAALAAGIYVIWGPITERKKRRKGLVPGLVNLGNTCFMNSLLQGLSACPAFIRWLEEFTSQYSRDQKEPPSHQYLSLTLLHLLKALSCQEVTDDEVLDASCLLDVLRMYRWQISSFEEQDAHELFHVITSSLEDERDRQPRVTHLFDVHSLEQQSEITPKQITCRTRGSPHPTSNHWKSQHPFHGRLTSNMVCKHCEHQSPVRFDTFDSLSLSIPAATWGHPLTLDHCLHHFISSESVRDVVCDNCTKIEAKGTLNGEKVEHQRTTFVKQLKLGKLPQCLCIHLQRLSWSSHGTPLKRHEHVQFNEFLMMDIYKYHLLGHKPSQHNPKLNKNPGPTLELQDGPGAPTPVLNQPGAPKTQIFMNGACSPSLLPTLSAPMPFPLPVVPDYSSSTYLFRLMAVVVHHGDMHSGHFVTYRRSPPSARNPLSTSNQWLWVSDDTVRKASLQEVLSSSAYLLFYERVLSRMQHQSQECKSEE
# USP28 inh – inhibitors of human USP28 deubiquitinase; Ubiquitin carboxyl-terminal hydrolase 28 (Homo sapiens), Q96RU2; purified USP28, Ub-rhodamine cleavage fluorescence, 30 min; inhibition, % at 25 µM; hit rate 3% among 47,000; AID 1645857, 2021
# The depositor's hits bear a star; nt = no result given. No stated cut-off is given here; in the data, active means inhibition above about 30%; inactive means the rest.
SMILES,USP17 inh,USP30 inh,USP28 inh
COc1ccc(-n2c(C)cc(C(=O)CSc3nncn3-c3ccccc3OC)c2C)cc1,33.6*,1.5,30.5*
CSc1nc(N2CCCC2)c2sccc2n1,40.3*,26.1,8.9
Cn1c(=O)c2cc(C(=O)Nc3ccc(F)cc3)cnc2n(C)c1=O,52.6*,4.8,1.3
COc1ccc(C(=O)CSc2nc3ccccc3c(=O)n2-c2ccc(F)cc2)c(OC)c1,-11.4,-49.2,-9.5
Cc1cc(C)cc(NC(=O)c2cc(=O)n(C)c3c2c(=O)n(C)c(=O)n3C)c1,5.4,-17.0,-8.9
CCn1cc(C(=O)Nc2ccc3ccccc3c2)c(=O)c2ccc(C)nc21,32.7*,-97.9,-12.7
O=C(NC(c1ccccc1)c1nnc(-c2ccccc2)o1)c1ccccc1Cl (centres undefined),39.4*,32.0*,7.3
Cc1nn(-c2ccccc2)c2nc(C3CCN(C(=O)c4n[nH]c5c4CCC5)CC3)ccc12,15.3,38.0*,10.1
Cc1cccc(C(=O)N2CCc3cc(-c4csc(NC(=O)CNc5ccccc5)n4)ccc32)c1,31.1*,-40.3,-10.8
CC1=C(c2ccccc2)S(=O)(=O)N(CC(=O)Nc2ccccc2C)C1=O,9.6,12.6,13.8
Cc1cn2c(=O)cc(COC(=O)c3ccccc3Cl)nc2s1,1.5,7.8,6.8
O=S(=O)(NC1CC1)c1ccc(S(=O)(=O)N2CCN3CCCC3C2)cc1 (centres undefined),-7.1,0.5,0.0
O=C(Cc1cccc2ccccc12)Nc1nc2c(s1)CCc1ccccc1-2,11.5,0.0,5.2
Cc1cc(NC(=O)Cn2c(=O)n(CCc3ccccc3)c(=O)c3ccccc32)n[nH]1,24.6,5.8,0.0
CC(C)c1ccc(C(=O)N2CC[C@H](c3ccccc3)[C@H]3NCCCC[C@H]32)c(=O)[nH]1,-4.3,16.9,6.9
COc1ccccc1NC(=O)COC(=O)Cc1c[nH]c2ccccc12,-20.0,-70.0,-16.4
CN1CCC2(CN(Cc3cccnc3)CC23CCN(C(=O)NCc2ccccc2)CC3)C1=O (centres undefined),nt,-19.4,-6.2
COc1ccc(CCn2c3c(c(=O)[nH]c2=O)C(NS(=O)(=O)c2ccc(Cl)cc2)(C(F)(F)F)C(=O)N3)cc1OC (centres undefined),16.1,8.8,5.6
Cc1cccn2c(=O)c3cc(C#N)c(=O)n(-c4ccccc4[N+](=O)[O-])c3nc12,38.9*,-70.7,-21.5
Cc1nnc(-c2ccc3ccn(CC(=O)NC4CCCCCC4)c3c2)o1,6.6,16.4,7.1
COc1ccccc1N1CCN(C(=O)c2nnn(-c3ccc(C)cc3)n2)CC1,-14.9,11.3,-0.9
Cc1ccc2c(Nc3ccccc3)c(-c3nc(C4CC4)no3)cnc2n1,5.0,-188.8,47.7*
Cc1cccc(NC(=O)c2c(N3CCCC3=O)c3cc(F)ccc3n2C)c1C,-8.6,-24.0,-12.3
Cc1cc(F)ccc1NC(=O)C1CCN(c2cnc(N3CCCCC3)nc2)CC1,-12.1,-7.2,33.2*
CC1CCC(Nc2ncnc3c2CN(C2CCNC2)C(=O)CN3C)CC1 (centres undefined),-19.6,2.6,18.3
SMILES,USP17 inh,USP30 inh,USP28 inh
CCN1C(=O)c2ccccc2Sc2ccc(C(=O)NCc3ccc(C)cc3)cc21,-0.6,25.8,38.4*
Cc1c(C(=O)Nc2ccc(Oc3ccccc3)cc2)sc2ncnc(N3CCN(c4ccccc4)CC3)c12,-2.9,0.4,-4.9
Cc1cc(Nc2cccc(C(=O)Nc3ccccc3)c2)n2nc(-c3cccnc3)nc2n1,28.2,20.9,9.2
Cc1ccc(F)cc1NC(=O)Cc1nnc(-c2ccc3ncccc3c2)o1,25.1,1.2,2.8
CNC(=O)c1c2n(c3ncccc13)CCN(S(=O)(=O)C1CC1)C2,-3.8,-15.3,-12.7
Cc1ccc(SCC(O)CN2CCN(c3ccccc3F)CC2)cc1 (centres undefined),-13.5,-5.8,-8.6
Cc1cccc(C(=O)N2CCc3cc(-c4nc(NC(=O)CNc5ccccc5)sc4C)ccc32)c1,60.3*,20.3,17.3
N#Cc1ccc(-c2ccc(OCC(=O)Nc3ccc4c(c3)OCO4)cc2)cc1,55.5*,28.6,3.7
COC(=O)c1ccccc1NC(=O)CSc1nc(C)nc2c1oc1ccccc12,45.3*,8.2,-6.0
Cc1ccc(CCNC(=O)c2cnc3sc4c(n3c2=O)CCC4)cc1,-2.6,-7.3,-3.8
Cc1nc(C(=O)Nc2cccc(Cl)c2Cl)nn1-c1cc(Cl)cc(Cl)c1,71.2*,24.2,9.7
COCCN1C(=O)C[C@@H]2[C@H]1CCN2C(=O)c1ccc2ccccc2n1,-2.0,4.4,2.3
CC1(CNC(=O)Cn2cc(NC(=O)Cc3ccccc3F)cn2)CCCO1 (centres undefined),4.3,0.6,-0.4
O=C(Nc1cccc2ccccc12)C1CCN(c2ccc(-c3ccc(F)cc3)nn2)CC1,44.1*,nt,nt
COC(=O)C1=C(C)N(Cc2ccccc2)C(=O)NC1c1cccc(OCc2ccccc2)c1 (centres undefined),-57.1,-333.1,-74.5
COc1ccc(-c2nc(-c3ccc(OC)cc3)c(S(=O)(=O)CC(=O)Nc3ccc(F)cc3)[nH]2)cc1,-1.6,30.0*,-18.8
Cc1cccc(NC(=O)N2CCN(c3cnn4c(C5CC5)nnc4c3)CC2)c1,-8.7,-7.3,-14.1
CCOc1ccc(OCCCCn2c(-c3ccc(Cl)cc3)nc3ccccc3c2=O)cc1,8.3,2.3,6.8
COc1ccc2cc(C(C)C(=O)NCc3ccccc3)ccc2c1 (centres undefined),12.4,41.7*,28.3
COc1ccc(N(C)S(=O)(=O)c2cccc(C(=O)Nc3ccc(F)cc3F)c2)cc1,14.3,24.9,20.2
COC(=O)c1ccc(CSc2nc3ccncc3n2C(C)C(=O)OC)cc1 (centres undefined),0.3,0.1,9.5
CCN1CCN(C(=O)C2=CC(c3cc(OC)ccc3OC)=NS(=O)(=O)N2C)CC1,2.9,5.6,5.3
O=C(O)c1ccccc1C(=O)N1CCN(c2ncccc2C(F)(F)F)CC1,1.2,-5.3,-5.4
Cc1cc2nc(Nc3ncc4c(n3)CCCC4=O)nc(C)c2cc1C,0.9,-8.2,-7.0
O=C(Cn1nc2ccc(C(=O)NCc3ccccc3)cn2c1=O)Nc1ccc2c(c1)OCO2,52.2*,-21.9,8.0
SMILES,USP17 inh,USP30 inh,USP28 inh
COc1ccc(-c2nnc3ccc(SCC(=O)N4CCCc5ccccc54)nn23)cc1,-6.2,-6.0,1.5
O=C(NCCCO)c1cc2c(cn1)[nH]c1ccccc12,-12.9,-54.6,8.7
Cc1nn(C)c2nc(C3(C)CCCN(C(=O)c4cnccn4)C3)ccc12 (centres undefined),-12.0,1.0,-11.5
O=C(CCc1nnc2n(CCc3ccccc3)c(=O)c3ccccc3n12)NC1CCN(Cc2ccccc2)CC1,-5.4,-6.5,-6.7
COc1ccc2c(c1)c(C(=O)CSc1nc(C)nc3c1oc1ccccc13)c(C)n2C,22.6,28.0,1.2
COc1ccccc1-c1noc(CCn2c(=O)[nH]c3ccccc3c2=O)n1,0.5,0.7,3.9
CCc1nc2ccc(C(=O)Nc3nc(-c4ccc5c(c4)CCN5C(=O)C4CCCCC4)c(C)s3)cc2nc1CC,8.4,-14.6,2.7
